High-throughput results from PubChem.
Compounds with a hit are over-represented: about 12% of the library has one in this group of screens.
HP1b binding inh – blocks HP1-beta chromodomain binding to methylated histone tails; P83916; AlphaScreen HP1-beta / biotin-H3K9me3 peptide binding; Potency, µM (series often up to 114 µM), for the others: at the top dose activity change, negative = inhibition, usual class: inhibitors; 390,000 compounds, 0.56% hits; AID 540317; also: nearly all actives have a fitted effect of over 70% in size
Target sequence (P83916 whole entry, looked up): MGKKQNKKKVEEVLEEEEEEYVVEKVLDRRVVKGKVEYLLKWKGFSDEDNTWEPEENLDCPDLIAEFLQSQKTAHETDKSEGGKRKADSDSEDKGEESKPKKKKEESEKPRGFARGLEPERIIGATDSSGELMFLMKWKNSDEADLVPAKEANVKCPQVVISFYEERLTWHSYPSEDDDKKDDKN
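Compound inhibition of the preformed complex between 50 nM HP1-beta and 50 nM biotinylated H3K9me3 peptide was read by AlphaScreen. Buffer was PBS pH 7.4 with 0.01% Tween-20. Incubations ran 30 min at room temperature, with 10 ug/mL donor/acceptor beads.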
G9a inh – blocks human histone lysine methyltransferase G9a; Potency, µM (highest dose often 102 µM), for inactives: at the highest dose activity, negative = inhibition, actives largely listed as inhibitors; G9a H3K9 monomethylation, AlphaScreen, 2 h; 350,000 compounds, 8.8% hits; also: % is scaled to controls: 0 for no effect and ±100 for the full control effect; nearly all actives have a fitted effect of over 75% in size
Target sequence (Q96KQ7 913-1193 limits assumed): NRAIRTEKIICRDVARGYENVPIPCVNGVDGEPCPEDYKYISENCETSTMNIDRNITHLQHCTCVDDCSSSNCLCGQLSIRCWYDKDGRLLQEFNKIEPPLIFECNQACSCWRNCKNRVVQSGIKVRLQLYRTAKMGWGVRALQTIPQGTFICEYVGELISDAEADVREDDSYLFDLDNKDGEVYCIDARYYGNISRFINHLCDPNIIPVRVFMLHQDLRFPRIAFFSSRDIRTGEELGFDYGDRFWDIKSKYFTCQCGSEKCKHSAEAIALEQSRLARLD
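Compounds were preincubated with 20 nM G9a for 15 min, after which biotinylated H3K9 peptide (500 nM) and SAM (20 uM) started a 2 h room-temperature reaction. Monomethylated product was quantified by antibody-based AlphaScreen chemiluminescence.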
Sfp inh – Sfp phosphopantetheinyl transferase inhibition; Q9F4F7; AID 1490; Potency, µM, for inactives: largest response in the series, negative = inhibition, actives largely listed as inhibitors; 310,000 compounds, 3.5% hits; Biochemical Sfp PPTase activity, qHTS;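 also: the enzyme is Sfp with the accession as filed and its product quenches rhodamine fluorescence; 0% = enzyme reaction without inhibitor and -100% = no enzyme wells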
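Buffer: 50 mM Hepes-Na pH 7.6, 10 mM MgCl2, 0.01% Nonidet P-40, 0.01% BSA. Enzyme 15 nM, pre-exposed to compound 15 min; substrates then added and fluorescence change tracked over 30 min.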
BAZ2B inh – BAZ2B (human) inhibition | AlphaScreen BAZ2B-H3K14Ac peptide displacement | Q9UIF8 | 360,000 compounds, 4.4% hits | AID 504333 | Potency, µM (titrated, usually from 114 µM), inactives show at the top dose activity change, negative = inhibition, most hits filed as inhibitors; also: % is scaled to controls: 0 for no effect and ±100 for the full control effect; nearly all actives have a fitted effect of over 60% in size
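In this displacement format the biotinylated H3(5-23) peptide acetylated at Lys14 serves as ligand at 50 nM, with BAZ2B at 50 nM in PBS pH 7.4 containing 0.01% Tween-20. Donor and acceptor beads are 10 ug/mL final.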
JMJD2A Tudor – JMJD2A Tudor domain (human) inhibition; O75164; AlphaScreen JMJD2A-Tudor / H3K4me3 peptide binding; Potency, µM (series often up to 114 µM), inactives show at the highest dose activity change, negative = inhibition, most hits filed as inhibitors; 390,000 compounds, 4.4% hits; AID 504339; also: % is scaled to controls: 0 for no effect and ±100 for the full control effect; nearly all actives have a fitted effect of over 50% in size
PLK1 PBD block – inhibitors of human PLK1 polo-box domain binding | P53350 | Plk1 PBD binding of FITC phosphopeptide, fluorescence polarization | Potency, µM, for inactives: max response, negative = inhibition, hits mostly inhibitors | 360,000 compounds, 2.8% hits; also: series mostly up to about 57 µM; % is scaled to controls: 0 for no effect and ±100 for the full control effect; nearly all actives have a fitted effect of over 65% in size
* marks the source's active call; other numbers are inactive results; ? = inconclusive; . = no result shown; ! = a repeat was not active; [ ] = remark or other dose. Calls follow the shape of the dose curve; as a rule, active = well fitted curve in the direction sought with a large enough effect; inconclusive = small, poorly fitted or top-dose-only effect, or another doubt; inactive = no such curve, though single readings can be large; an effect the other way counts as inactive or inconclusive. Potency is read from the fitted curve at half-maximal effect.

SMILES	HP1b binding inh	G9a inh	Sfp inh	BAZ2B inh	JMJD2A Tudor	PLK1 PBD block
CCN(CC)CCOC(=O)C1(c2ccc([N+](=O)[O-])cc2)CCCC1	13%	13µM*!	8%	5%	-30%	-3%
CCC1CCCCN1S(=O)(=O)c1ccc(C(=O)Nc2sc3c(c2C(=O)NC)CCC3)cc1 (stereo not given)	6%[57 µM]	3%[59 µM]	.	2%	-19%	.
O=C(c1ccncc1)N1N=C(c2ccc(Cl)cc2)CC1c1ccccc1O (stereo not given)	-11%	20µM*	-82%	?	?	3%
CCCCC(=O)NC(=S)NNC(=O)CCc1ccccc1	38%	32µM*	-28%	5%	2%	?
CCOc1ccc(C2C=C(c3ccccc3)Nc3nnnn32)cc1 (stereo not given)	65%	50µM*	-28%	7%	-7%	1%
Cc1ccc([N+](=O)[O-])c(C)[n+]1C	?	3.5µM*	-25%	?	14µM*	-4%
Cc1ccccc1N1CC(c2nnc(NC(=O)c3ccco3)s2)CC1=O (stereo not given)	-6%	8.9µM*	.	?	-12%	.
O=C(/C=C\c1ccc(-c2cccc([N+](=O)[O-])c2)o1)N1CCOCC1	3%	32µM*	20µM*	?	-31%	-6%
Cc1ccc(NC(=S)NNC(=O)c2nn(C)cc2Cl)cc1	25%	35µM*	11%	18%[57.1 µM]	-9%	-8%
CN1C(=O)S/C(=C/c2cccn2-c2cccc(C(=O)O)c2)C1=O	24%	-30%	3%	?	-27%	-14%
COc1ccc(C=Nc2ccc3[nH]ncc3c2)c(O)c1	25%	.	3%	?	1%	4%
COc1ccc(C2NC(=S)NC3=C2CCCC3=C2SCCS2)cc1 (stereo not given)	-5%	?	16%	32µM*	-27%	-19%
CC(C)C[C@@]12C(=O)N(c3cccc(Cl)c3)C(=O)N1[C@H](c1ccc(Cl)cc1)[C@@H]1C(=O)N(C3CCCCC3)C(=O)[C@@H]12	29%	9%[2.33 µM]	.	3%	-11%	4%
C=Cc1ccc(Cn2c(C(=O)O)c(CNCc3ccc(F)cc3)c3ccc(C)cc32)cc1	4%	?	.	-33%	-26%	.
CCN(CC(=O)Nc1ccc(NC(C)=O)cc1)C(=O)CN1C(=O)NC(C)(c2ccc3ccccc3c2)C1=O (stereo not given)	41%	.	.	.	-20%	-8%
c1ccc(Nc2ncnc3[nH]ncc23)cc1	47%	50µM*	6%	-5%	-7%	-3%
O=C(Cn1nc(Cl)nc1Cl)Nc1ccccc1	16%	50µM*	7%	1%	0%	-1%
COc1ccc2c(C)c(CCC(=O)NCc3ccc(Cl)cc3)c(=O)oc2c1C	24%	-29%[59 µM]	.	-2%	-9%	.
CN1C(=O)CC(Nc2cccc3cccc(N)c23)C1=O (stereo not given)	1%	35µM*	-63%	?	?	-5%
c1ccc(-c2nc(SCc3nc4ccccc4[nH]3)c3oc4ccccc4c3n2)cc1	10%	.	.	.	-26%	.
Cc1c(C)n(C)c2ccc(C(=O)NCCc3ccco3)cc12	?	.	?	35µM*	?	-11%
CCC1=C2CC[C@H]3C(=O)NC(=O)[C@H]3[C@H]2[C@@]2(C)C(=NCC(=O)OC)OC(=O)N2C1=O	.	.	3%	.	.	.
Cc1ccc(NC(=O)[C@@H]2CCCN2C(=O)[C@@H]2Cc3ccccc3CN2)c(C)c1	37%	50µM*	13%	-17%	-10%	-8%
CCN(C(=O)COC(=O)c1ccc([N+](=O)[O-])o1)c1cccc2ccccc12	-14%	.	.	.	?	-15%
Cc1ccc(-n2c(C)cc(C(=O)NS(=O)(=O)c3ccc(C)cc3)c2C)cc1	2%	50µM*	-3%	?	-29%	-7%
SMILES	HP1b binding inh	G9a inh	Sfp inh	BAZ2B inh	JMJD2A Tudor	PLK1 PBD block
C#C[C@@]1(OC(C)=O)CC[C@@H]2[C@@H]3CCC4=C[C@@H](OC(C)=O)CC[C@H]4[C@H]3CC[C@]21C	.	17%[21.5 µM]	-12%	.	.	.
N#Cc1c(-c2ccccc2F)cc(C2CC2)nc1SCC(=O)c1cccs1	29%	45µM*	3%	-4%	-4%	-19%
Cc1ccc(C(OCC(O)CNC(C)c2ccccc2)c2ccccc2)cc1 (stereo not given)	?	8.9µM*	-23%	40µM*	1.3µM*	3%
CCOC(=O)C(C)Sc1nc2c(c(=O)[nH]c(=O)n2C)n1C/C=C(/C)Cl (stereo not given)	-80%	7.1µM*	22µM*	-5%	?	12µM*
Oc1c(N=NC(=S)Nc2ccccc2F)c2ccccc2n1Cc1ccc(Cl)cc1	-6%	10µM*	2%	?	?	0%
CCOc1nc(NC2CCCC2)nc(N2CCC(C)CC2)n1	19%	18%	10%	-28%	5%	19µM*
O=C(C1=NN[C@@H]2C(=O)N(c3cccc(F)c3)C(=O)[C@H]12)c1cnccn1	36%	20µM*	?	45µM*	18µM*	4%
C=C1c2cccc(O)c2C(O)=C2C(=O)[C@]3(O)C(O)=C(C(N)=O)C(=O)C(N(C)C)C3C(O)C12 (stereo not given in full)	.	?	-45%	.	.	.
CCN1CCN(c2cc(N3CCN(C(=O)c4ccco4)CC3)c3c4c(onc24)-c2ccccc2C3=O)CC1	?	18µM*	50µM*	11µM*	28µM*	40%
Cc1cc(C)nc(SCC(=O)O)n1	37%	-14%	19%	-107%	-14%	-6%
CCOc1ccc(Oc2c(C)oc3cc(O)ccc3c2=O)cc1	48%	9%[0.501 µM]	8%	0%	-7%	-1%
O=C(COC(=O)c1cnc(Cl)c(Cl)c1)NCc1cccs1	-3%	25%[0.0925 µM]	19%	4%	22µM*	?
COC(=O)[C@@]1(Cc2ccc(OC)cc2)[C@H]2c3cc(C(=O)N4CCCC4)n(CCN4CCNC4=O)c3C[C@H]2CN1C(=O)c1ccccc1	.	79µM*	-11%	-11%	.	.
O=C(Cc1ccc2c(c1)OCCO2)N1CCN(c2ccccc2)CC1	-8%	50µM*	12%	-15%	-27%	-25%
COc1cccc(CNC(=O)Cn2c(=O)ccc3cc(S(=O)(=O)N4CCCC4)ccc32)c1	20%[57 µM]	2%[59 µM]	.	1%	-12%	.
CCOC(=O)c1c(NC(=O)c2cc(-c3ccc(Cl)cc3)on2)sc(C)c1C	7%	8.9µM*	.	3%	-6%	.
C[C@@H](C(=O)O)c1cccc(C(=O)c2ccccc2)c1	.	-2%[12.7 µM]	43%	.	.	.
CCN1C(=O)[C@@H]2[C@@H](c3ccc(-c4ccc(Cl)c(Cl)c4)c(OC)c3)N3CCC[C@@]3(C(=O)OC)[C@@H]2C1=O	-4%	6%[2.33 µM]	.	?	?	4%
COc1ccc(CCNC(=O)Cn2c(=O)n(Cc3ccco3)c(=O)c3ccc(Cl)cc32)cc1OC	58%	?	?	-12%	-12%[11.4 µM]	-27%
CCNc1ccc(P(=O)(c2ccccc2)c2ccccc2)cc1	44%	5%	15%	-9%	-16%[11.4 µM]	-10%
COc1cccc(C(=O)NC(c2ccc(Cl)cc2)c2cc(Cl)c3cccnc3c2O)c1 (stereo not given)	8%	18%[59 µM]	.	5%	-1%	.
